Assay results as given in PubChem BioAssay AID624330 (Southern Research Specialized Biocontainment Screening …, 2012).
Out of some 340,000 compounds screened, about 2,100 (0.62%) were called active.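 The calls were made as follows: active = first-screen hits whose inhibition reached a set limit at any dose in the follow-up dose series; inconclusive = inhibition above the set first-screen limit but never retested; inactive = the rest.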 Only a sample is shown. Measured potencies and affinities stand elsewhere.

Each compound was assayed against Rac GTPase-activating protein 1 (Homo sapiens) (UniProt Q9H0H5) (assay: blockers of MgcRacGAP-driven Rac1 GTP hydrolysis – biochemical, ADP Hunter fluorescence, primary and confirmatory, confirmation (AID 624330;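 also: fluorescence reports GDP produced by GAP-driven GTP hydrolysis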)). Conditions: MgcRacGAP-stimulated Rac1 GTP hydrolysis, at 30 µM, hits give high values, GST-tagged Rac1 F28L mutant substrate.
Sequence of Rac GTPase-activating protein 1 (Homo sapiens) (Q9H0H5 whole entry, looked up): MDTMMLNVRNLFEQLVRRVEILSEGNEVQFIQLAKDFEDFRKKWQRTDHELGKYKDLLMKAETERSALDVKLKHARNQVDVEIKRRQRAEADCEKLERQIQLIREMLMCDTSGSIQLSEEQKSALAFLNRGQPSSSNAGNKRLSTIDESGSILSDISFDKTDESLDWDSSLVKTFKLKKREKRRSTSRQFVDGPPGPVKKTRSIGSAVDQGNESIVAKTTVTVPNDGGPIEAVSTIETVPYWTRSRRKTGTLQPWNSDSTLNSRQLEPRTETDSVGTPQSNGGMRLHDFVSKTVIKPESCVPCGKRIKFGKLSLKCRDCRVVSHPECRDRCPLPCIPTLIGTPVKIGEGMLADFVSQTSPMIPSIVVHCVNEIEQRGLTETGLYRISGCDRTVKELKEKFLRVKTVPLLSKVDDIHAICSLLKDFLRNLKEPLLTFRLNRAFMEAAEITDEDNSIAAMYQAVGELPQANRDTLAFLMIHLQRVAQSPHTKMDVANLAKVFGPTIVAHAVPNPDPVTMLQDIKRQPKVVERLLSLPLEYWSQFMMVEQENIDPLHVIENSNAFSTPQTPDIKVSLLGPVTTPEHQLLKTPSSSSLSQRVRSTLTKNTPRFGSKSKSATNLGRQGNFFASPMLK

inhibition, inactive:
COCC(C)n1c(C)cc(C(=O)CN2c3cccc4cccc(c34)S2(=O)=O)c1C (stereo not drawn) 6.1%
O=C(CN(Cc1ccc(Br)cc1)S(=O)(=O)c1ccccc1)NCc1ccccn1 11.6%
C/C(=N\NC(=O)CSc1nc2ccccc2s1)c1cccnc1 2.25%
COc1cc(OC)c(NC(=O)CCNS(=O)(=O)c2ccc3c(c2)CC(C)N3C(C)=O)cc1Cl (stereo not drawn) -10.2%
COc1cc(/C=N/NC(=O)c2c(C)nc3ccc(Cl)cn23)cc(OC)c1OC 0.19%
COc1ccc(NC(=O)c2ccc(CN3CCc4ccccc4C3)cc2)cc1OC 4.51%
COc1ccc(C(=O)/C=C/c2ccc(O)cc2)c(O)c1CC=C(C)C 7.57%
COc1ccc(C(=O)/C=C/c2ccc(O)cc2)c(O)c1C/C=C(\C)CCC=C(C)C 1.5%
CCCOc1ccc(OCCN2CCCC(C)C2)cc1 (stereo not drawn) 20%
O=C(CSc1ncnc2sccc12)NCc1ccc2c(c1)OCO2 4.24%
O=[N+]([O-])c1cccc(S(=O)(=O)c2cccc([N+](=O)[O-])c2)c1 4.34%
Nc1cccc([N+](=O)[O-])c1 0.03%
CN(C)c1ccc(/C=N/NC(=O)c2ccc3c(c2)OCO3)cc1 16.6%
Cc1c(F)cccc1NS(=O)(=O)c1ccc2c(c1)n(C)c(=O)c(=O)n2C -0.09%
Cc1c(CN2CCC(C(=O)Nc3cccc(-c4cccc(Cl)c4)c3)CC2)cnn1C 11.7%
Cn1c(SCc2ccccc2)nc2c1c(=O)[nH]c(=O)n2C -7.97%
C#CCNC(=O)C1=C[C@@H](C(C)(C)C)C[C@@H](OCc2ccc(CO)cc2)O1 7.54%
O=c1cc(-c2ccc(O)cc2)oc2cc(O)cc(O)c12 14.4%
COc1ccc(-c2cc(=O)c3c(O)cc(O)cc3o2)cc1 -5.2%
O=c1cc(-c2ccccc2)oc2cccc(O)c12 0.53%
O=c1cc(-c2ccc(O)c(O)c2)oc2ccc3ccccc3c12 2.51%
COc1cccc(/C=C/C(=O)OCC(=O)Nc2nnc(-c3ccccc3)o2)c1 4.25%
Cc1c(NC(=O)c2ccc(S(=O)(=O)Nc3ccccc3F)cc2)c(=O)n(-c2ccccc2)n1C 4.66%
Cc1c(C=O)c2ccccc2n1CC(=O)N1CCc2ccccc2C1 10.2%
O=C(CC(c1ccccc1)c1ccccc1O)NCc1ccco1 (stereo not drawn) 15.2%
O=S1c2ccccc2Oc2ccccc21 -3.3%
O=C1c2ccccc2OCOc2ccccc21 2.81%
CCCCn1c(CN2C(=O)c3ccccc3C2=O)nc2ccccc2c1=O 4.82%
CCOC(=O)C1CCCN(S(=O)(=O)c2ccc3ccccc3c2)C1 (stereo not drawn) 3.67%
CCOc1ccc(NC(=O)C(C)NC(=O)c2ccccc2Cl)cc1S(=O)(=O)N1CCCC1 (stereo not drawn) -0.23%
COC(=O)c1c(NC(=O)CSc2nccn2C)sc(C)c1C -3.2%
COc1ccc(Cl)cc1NC(=O)CNCC(c1ccccc1)N(C)C (stereo not drawn) 21.9%
Cc1cc(NC(=O)CNCC(c2ccccc2)N(C)C)c([N+](=O)[O-])cc1C (stereo not drawn) 13.9%
Cc1ccc(Cl)cc1NC(=O)CNCC(c1ccccc1)N(C)C (stereo not drawn) 30.3%
COc1ccc(CCNC(=O)CSc2ccccc2)cc1OC -5.12%
CCOC(=O)c1cc(NC(=O)CNCC(c2ccccc2)N(C)C)cc(C(=O)OCC)c1 (stereo not drawn) 16.1%
COc1ccc(CCNC(=O)Cc2ccccc2)cc1OC 10%
COc1ccc(C)cc1S(=O)(=O)N(C)CC(=O)N1CCC(C(N)=O)CC1 -7.33%
O=C(CSCC(=O)OCn1nnc2ccccc2c1=O)Nc1ccc(Cl)cc1 7.19%
CCc1nc(N2CCC3(CC2)OCCO3)c2nnn(Cc3ccccc3)c2n1 0%
CCCn1c(=NC(=O)CCS(=O)(=O)c2ccccc2)sc2cc(S(N)(=O)=O)ccc21 -5.12%
CCC(=O)N1CCC(c2ccc(OC)cc2)=N1 1.71%
CCC(=O)Nc1nnc(S(=O)(=O)N(CC)c2cc(C)cc(C)c2)s1 3.75%
Cc1ccc2nc(-c3ccncc3)c(NC3CCCC3)n2c1 -17.4%
Cc1ccn2c(NC3CCCC3)c(-c3ccsc3)nc2c1 13.1%
O=C(Nc1ccc(Cl)cc1)C1CCN(C(=O)c2cccs2)CC1 6.08%
Cc1ccc2occ(C(c3nnnn3Cc3ccccc3)N3CCOCC3)c(=O)c2c1 (stereo not drawn) 7.16%
C=C1CC(C(=O)N/N=C/c2ccccc2)C1 11.8%
O=C(NN=Cc1ccc(O)cc1)C(=O)NN=Cc1ccc(O)cc1 28.3%
O=[N+]([O-])c1ccc(C=NNC(=S)NN=Cc2ccc([N+](=O)[O-])cc2)cc1 -0.77%
O=C(NN=Cc1ccc(F)cc1)C1CC1 6.86%
O=C(Nc1cccc(NC(=O)c2ccco2)c1)c1ccc2c(c1)OCCO2 2.32%
O=C(Nc1ccc(NC(=O)c2ccc3c(c2)OCCO3)cc1)c1ccccc1 1.42%
O=C(NC1CCCCCC1)c1ccc[nH]c1=S 5.17%
COc1ccc(NC(=O)CSc2nnc3ccc(-c4cccnc4)nn23)c(OC)c1 -2.52%
O=C1CS/C(=N/N=C/c2ccccc2)N1c1ccc(O)cc1 8.23%
COc1ccc(/C=N\N=C2/SC(CC(=O)O)C(=O)N2c2ccc(O)cc2)cc1OC (stereo not drawn) 2.46%
COc1ccc(/C=N/N=C2\SCC(=O)N2c2c(C)n(C)n(-c3ccccc3)c2=O)cc1OC 5.82%
COc1ccc(/C=N\N=C2/SC(CC(=O)O)C(=O)N2c2ccc(O)cc2)cc1 (stereo not drawn) 3.73%
O=C(NCCC1=CCCCC1)C(=O)c1c[nH]c2ccccc12 1.95%
Cc1ccc(S(=O)(=O)[N-]c2nc3ccccc3nc2-[n+]2cc(C)cc(C)c2)cc1 9.42%
COc1ccccc1Oc1nnnn1-c1ccc(C(N)=O)cc1 2.99%
CCn1cc(/C=C(\NC(=O)c2ccccc2F)C(=O)N2CCN(C)CC2)c2ccccc21 19%
C[C@@H]1CN(S(=O)C(C)(C)C)[C@@H](CCO)/C1=C\CCO (stereo partly drawn) 8.46%
Cc1cc(NC(=O)c2ccccc2)no1 5.35%
Cc1ccc2c(Cl)c(C(=O)Nc3cc(C)on3)sc2c1 4.78%
Cc1ccc(S(=O)(=O)c2c(COC(=O)c3ccccc3Cl)c(-c3ccccc3)nn2C)cc1 4.7%
Cc1nc2ccc(NC(=O)CCS(=O)(=O)c3ccc(Cl)cc3)cc2s1 -5.04%
CC(C)CC1NC(=O)N(CC(=O)Nc2ccc3c(c2)CCC3)C1=O (stereo not drawn) 9.25%
O=C(NCCS(=O)(=O)c1ccc(Cl)cc1)c1ccc(F)cc1 2.29%
Cc1c(C(=O)Nc2ccc(S(=O)(=O)Nc3ncccn3)cc2)oc2ccc(F)cc12 -2.01%
O=C(O)C1CCN(Cc2cccnc2)CC1 2.37%
CC1CCCCN1Cc1ccc(N)cc1 (stereo not drawn) 5.78%
O=S1(=O)CCN(Cc2cccnc2)CC1 0.02%
CC1CCCCN1Cc1ccc(N(C)C)cc1 (stereo not drawn) 9.51%
COc1ccc(CN(CCc2ccccc2)Cc2ccccc2)cc1OC 28.5%
O=C(O)CSc1nnc(SCc2cccc3ccccc23)s1 4.86%
CCN(CC)C(=O)CSc1nc2c(sc(=S)n2CC)c(=O)n1-c1ccccc1 2.69%
Cc1ccc(N2C(=O)NC3(CCCCC3)C2=O)cc1 8.08%
COc1ccc(N2C(=O)NC(=O)C2=O)cc1 6.21%
COC(=O)[C@@]12CCCN1[C@H](c1ccc(-c3ccc(Cl)c(Cl)c3)cc1)[C@H]1C(=O)N(C)C(=O)[C@H]12 -9.75%
O=C(CN1CCc2ccccc2C1)Nc1ccccc1F 8.8%
CC(C(=O)Nc1ccc2c(c1)OCO2)N1CCC(N2CCCCC2)CC1 (stereo not drawn) 26%
CN1CCN(CCC(=O)Nc2ccc(F)c(F)c2)CC1 2.01%
Cc1cnc(NC(=O)C(C)N2C(=O)C3CC=CCC3C2=O)s1 (stereo not drawn) 5.83%
CC(=O)c1ccc(N2CCN(C(C)C(=O)Nc3ccc4c(c3)OCCO4)CC2)cc1 (stereo not drawn) -0.86%
Cc1ccc(NC(=O)C(C)N2CCCC2)cc1Cl (stereo not drawn) 13.2%
O=C(CN1CCc2ccccc2C1)Nc1ccccc1Cl 9.11%
Cc1cnc(NC(=O)[C@H](C)N2C(=O)C3CCCCC3C2=O)s1 (stereo partly drawn) 1.01%
Cc1cccc(-c2nc(C#N)c(N3CCC(C)CC3)o2)c1 -3.59%
COc1ccccc1/C=N/NC(=O)CC(=O)Nc1ccc(Cl)c(Cl)c1 3.66%
Cc1ccc(S(=O)(=O)NCCC(=O)N2CCN(Cc3ccccc3)CC2)cc1 -1.47%
Cc1ccc(C(=O)OCC(=O)NCc2cccs2)c(C)c1 6.37%
Cc1ccc(Oc2ccccc2NC(=O)CSCC(=O)Nc2cc(C)on2)cc1 3.22%
CN1CCN(CCNC(=O)Nc2ccccc2C(F)(F)F)CC1 -0.21%
COc1ccc(NC(=O)NN2CCN(C)CC2)cc1 2.87%
CN1CCN(CC(=O)Nc2ccccc2C(F)(F)F)CC1 28.9%
COc1ccc(S(=O)(=O)N2CCN(C(C)C(=O)Nc3ccc(C(C)C)cc3)CC2)cc1 (stereo not drawn) 5.24%
